Assay outcomes: PubChem, National Center for Advancing Translational Sciences (NCATS)
p53 reactivator: qHTS assay for re-activators of p53 using a Luc reporter. H1299 p53-A138V BP100-luciferase reporter, luminescence, 24 h. Potency, µM (series often up to 92.2 µM), without a hit: at the highest dose activity change, positive = activation, most hits filed as activators. 0.063% of 320,000 active; note: potency is the fitted concentration of half-maximal effect; % of control where 0% means no effect; nearly all actives have a fitted effect of over 45% in size
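H1299 (p53-null), stable ts p53-A138V + BP100-Luc; 1000 cells/well, Opti-MEM/10% FBS; cpd 4 pt, 1:5; 24 h, 37 deg C, 5% CO2; detection reagent 10 min RT; luminescence.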
IL2 activator: qHTS of IL-2 Activators | 0.065% of 360,000 active | IL-2 activation reporter assay, cell-based qHTS; stimulated with anti-CD3/CD4/CD28 beads; in transgenic mouse T cells | AID 652025, 2013 | activation, % (series mostly up to about 46 µM); in the data active = activation above about 50%; inconclusive = mostly about 30% to 49%; note: 0% is about no effect
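Unstimulated transgenic mouse T cells preincubated 60 min with compound, then stimulated with anti-CD3/anti-CD4-coated beads plus anti-CD28 for 18 h at 37 degrees C. IL-2 response read as EGFP and DsRed fluorescence by plate cytometry.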
Mito fusion act: qHTS Assay for Small Molecule Inhibitors of Mitochondrial Division or Activators of Mitochondrial Fusion; 0.23% of 320,000 active; AID 485298, 2010; S. cerevisiae fusion-defective mutant growth rescue, CellTiterGlo 48 h; Potency, µM (titrated, usually from 46.1 µM), without a hit: at the highest dose growth rescue (activation), most hits filed as activators; note: potency is the fitted concentration of half-maximal effect; % of control where 0% means no effect; nearly all actives have a fitted effect of over 45% in size
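Read-out: ATP-based luminescence (CellTiterGlo, 10 min ambient) reporting growth of fusion-defective ts yeast after 48 hours at 37C on glycerol/ethanol YPEG medium in the presence of compound.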
BRCA1 expr up: qHTS Assay to Identify Small Molecule Activators of BRCA1 Expression | AID 624202, 2012 | Potency, µM (series often up to 46.1 µM), for inactives: top-dose activation, usual class: activators | 1.1% of 380,000 active | MCF7-BRCA1-FFLuc reporter, luminescence, 48 h; response scale: scaled: vehicle 0%, 10 µM genistein 100%; note: potency is the fitted concentration of half-maximal effect; nearly all actives have a fitted effect of over 80% in size
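Using MCF7 cells harboring a BRCA1 firefly luciferase reporter, plated 2 h before compound pinning, the screen measured luminescence after 48 h incubation. Responses were normalized to DMSO and 10 microM genistein, then fitted for concentration-effect.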
TCR act: Activators of T cell receptors: qHTS campaign; primary human leukocytes, anti-CD3, IL-2 HTRF, 48 h; Potency, µM (series often up to 9.22 µM), without a hit: at the top dose activation of IL-2 secretion, actives largely listed as activators; 330,000 tested, under 10 active; note: % of control where 0% means no effect
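IL-2 produced over 48 hr by a-CD3 bead-stimulated primary human leukocytes exposed to compounds was detected with a homogeneous time-resolved FRET immunoassay, 665nm acceptor signal after 320nm excitation.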
Starred values were filed as active, the others as inactive; u = inconclusive; x = no result given; ! = not confirmed by another sample; [ ] = another dose, or the depositor's remark. A selection: hits, their analogues and other compounds. The true share with any hit is near 1.3%. Unless noted, calls come from the whole dose curve; as a rule, active = well fitted curve in the direction sought with a large enough effect; inconclusive = small, poorly fitted or top-dose-only effect, or another doubt; inactive = no such curve, though single readings can be large; an effect the other way counts as inactive or inconclusive.

SMILES	p53 reactivator	IL2 activator	Mito fusion act	BRCA1 expr up	TCR act
C(=C\c1ccnc2ccccc12)/c1ccc(N2CCN(c3ccc(/C=C/c4ccnc5ccccc45)cc3)CC2)cc1	x	x	x	-29.2%	x
Fc1ccc(-c2cn3cc(Cc4ccc(Cl)cc4)sc3n2)cc1	x	x	x	4.47µM*	x
Cc1cccc(OCC(=O)Nc2sc3c(c2C#N)CCC3)c1	9.1%	-0.7	-6.1%	10µM*	2.3%
CC(=O)N(c1nnc(-c2ccc(C)cc2)s1)C1CCCC1	x	-3.5	0.3%	11.2µM*	-8.3%
C(=Nc1cnc2ccccc2c1)c1ccncc1	x	x	x	34.7%	x
CCc1ccccc1Nc1nn2c(=O)c3ccc(C(=O)NCc4cccs4)cc3nc2s1	x	x	5.8%	x	x
O=C(CCCc1ccncc1)c1ccccc1	x	0.5	x	3.98µM*	-0.4%
CCc1ccc(OCc2nnc(-c3ccccc3Br)o2)cc1	22.0%	-0.1	5.2%	14.6%	0.4%
O=C(O)c1ccccc1NS(=O)(=O)c1ccc2ccccc2c1	u	-1.3	12.5%	12.6µM*	-4.8%
O=C(Cn1cnc2ccccc2c1=O)c1ccc2ccccc2c1	x	-0.3	-6.6%	6.31µM*	4.1%
O=C(CC1NCCNC1=O)Nc1ccccc1F (stereo not given)	x	x	x	14.2%	x
Cc1nc(-c2ccc3c(c2)OCCO3)cs1	23.6%	0.5	-0.4%	7.94µM*	x
CCCCCCCCNC(=O)c1cccnc1SCC(=O)Nc1ccccc1OC	-8.3%	0.6	2.7%	-17.5%	-6.2%[46.1 µM]
Cc1c(-c2ccccc2)n[nH]c1C(=O)NN	7.5%	3.6	7.5%	u	-0.3%
Cc1cc2c(nn1)CCc1nonc1-2	-3.7%	1.3	-2.0%	0.2%	-0.1%
Cc1cc(C)n(-c2nc(NC(C)C)nc(NC(C)(C)C)n2)n1	x	x	x	-5.6%	x
CN[C@H](C)CCC=C(C)C	x	x	x	-7.8%	x
CCOc1ccc(C(=O)Nc2ccc(-c3nc4ccccc4[nH]3)cc2)cc1[N+](=O)[O-]	4.5%	0.1	0.1%	3.16µM*!	2.8%
COC(=O)CNc1c(-c2ccccn2)nc2ccc(Br)cn12	x	1.9	2.6%	4.47µM*	1.8%
CCC(=O)N1c2ccc(S(=O)(=O)CCC(=O)NCc3ccc(OC)cc3)cc2CC1C (stereo not given)	x	x	x	2.5%	x
COc1ccc2c(Cl)c(C(N)=O)sc2c1	13.2%	-2.5	3.8%	10µM*	-4.3%
CCOC(=O)c1ccc(N)cc1	9.9%	1.1	1.6%	-12.0%	1.9%
CCC(C)c1ccccc1OCCn1c(CCNC(=O)C2CCCCC2)nc2ccccc21 (stereo not given)	x	x	x	-22.2%	x
COc1cccc(NC(=O)N(Cc2c[nH]c3ccccc23)C2CCCCCC2)c1	x	x	x	-53.3%	x
COc1ccc(-c2nc3ccc(NC(C)=O)cc3c(=O)n2Cc2ccccc2)cc1COc1ccc(NC(C)=O)cc1	x	x	x	15.2%	x
SMILES	p53 reactivator	IL2 activator	Mito fusion act	BRCA1 expr up	TCR act
O=[N+]([O-])c1ccccc1/C=N/N1CCN(c2ccncc2S(=O)(=O)N2CCCCC2)CC1	13.7%	-0.4	11.2µM*	-42.8%	-0.6%[46.1 µM]
Cc1ccc(N2C(=O)c3ccccc3C2Nc2ccc(S(=O)(=O)N3CCOCC3)cc2)nc1 (stereo not given)	9.3%	-2.0	-0.1%	14.1µM*	-5.0%
CCOc1ccc(NC(=O)CSc2nnc(CNC(=O)C34CC5CC(CC(C5)C3)C4)n2CC)cc1	x	x	x	0.0%	x
O=C(CSc1cn(Cc2ccccc2)c2ccccc12)N1CCOCC1	25.7%	-2.8	5.5%	7.94µM*	-3.3%
O=C(Nc1ccc(N2CCOCC2)c(Cl)c1)c1cccnc1Cl	7.6%	0.3	6.9%	-0.2%	3.8%[46.1 µM]
CCOC(=O)c1c(C)[nH]c(C)c1S(=O)(=O)N1CCC(C(=O)Nc2cc(Cl)ccc2OC)CC1	x	x	x	1.8%	x
Cc1cc(C)cc(NC(=O)CSc2nnc(-c3ccccc3)n2N)c1	-5.4%	-3.4	0.631µM*	1.5%	x
COc1ccc(NC(=O)c2sc3nc(N4CCCC4)c4c(c3c2N)CC(C)(C)OC4)cc1	-14.8%	-0.3	12.6µM*	-15.0%	-0.4%
Cc1cccn2c(=O)c(C=NCc3ccccc3)c(NCCO)nc12	-2.2%	-0.2	-1.3%	13.2%	5.8%
O=c1cccccc1NN=C1CCCCCC1	u	-0.9	-3.0%	10µM*	2.5%
COc1cccc2cc(CC(=O)c3ccccc3)c(=O)oc12	12.0%	0.2	-3.4%	10µM*	1.3%
Cc1cccc(NC(=O)COc2ccc(Br)cc2/C=N/O)c1	u	-0.7	u	4.47µM*	-1.0%[46.1 µM]
O=c1c2ccccc2sn1-c1ccc(Cl)c(S(=O)(=O)N2CCOCC2)c1	x	x	x	7.1%	x
CC1CCCCN1C(=O)c1ccc2c(c1)N(Cc1ccc(Cl)cc1)C(=O)c1ccccc1S2=O (stereo not given)	x	x	x	-12.9%	x
Cc1ccc2c3c([nH]c2c1C)-c1nonc1CC3	u	0.3	11.2%	8.91µM*	4.7%[46.1 µM]
Cn1ccc2cc(-c3ccc4ncnc(NCc5cccnc5)c4c3)ccc21	x	x	-14.3%	x	x
CCCCC(=O)Nc1nnc(/C=C/c2ccc(OC)cc2)s1	-8.0%	1.1	0.3%	u	x
O=C(N/N=C/c1ccccc1C(F)(F)F)c1ccc2nc[nH]c2c1	26.6%	-2.2	11.8%	7.08µM*	5.3%
O=C(NCc1ccccc1)c1ccc(-c2ccccc2F)o1	u	-3.4	20.9%	11.2µM*	-2.8%
CCOc1ccc(NC(=O)N2CCN(S(=O)(=O)c3ccc4c(ccn4C)c3)CC2)cc1	x	x	x	-20.4%	x
CCCC(=O)Nc1nnc(/C=C/c2ccc(OC)cc2)s1	3.6%	-2.3	2.4%	5.62µM*	-4.1%
Oc1cc2cc(-c3csc(-c4ccc(F)cc4)n3)cc3c2n1CCC3	x	x	x	12.6µM*	x
c1ccc(-c2noc(C34CC5CC(CC(C5)C3)C4)n2)cc1	15.6%	2.2	2.0%	78.0%	0.8%
COc1ccc(-n2[nH]c3c(cnc4ccccc43)c2=O)cc1	x	0.1	x	14.1µM*	x
N#Cc1nc(-c2ccc(OCc3ccccc3Cl)cc2)oc1N1CCCCCC1	x	x	x	5.3%	x
SMILES	p53 reactivator	IL2 activator	Mito fusion act	BRCA1 expr up	TCR act
Cc1ccc(NC(=O)CN2CCSc3ccc(S(=O)(=O)N4CCCC4)cc32)cc1C	x	x	x	-38.2%	x
COc1cccc(C(=O)O/N=C(\N)c2ccc(C)cc2)c1	u	-1.6	-26.0%	60.0%	-2.3%
Cn1c2ccccc2c(=O)c2cc(C#CC3(O)CCCCC3)ccc21	2.7%	0.4	0.3%	0.0%	-4.6%
O=C(Nc1ncc(Cc2cccc(Cl)c2Cl)s1)C1CCCO1 (stereo not given)	11.9%	-2.8	4.0%	u	-0.6%
C/C(=N\NC(=O)c1ccc2c(c1)OCO2)c1ccc2c(c1)OCO2	u	-2.7	-5.3%	7.94µM*	-6.9%
O=C(c1ccc2c(c1)N(Cc1ccccc1F)C(=O)c1ccccc1S2(=O)=O)N1CCC(Cc2ccccc2)CC1	x	x	x	11.1%	x
COc1ccc2c(c1OC)C(=O)OC2Nc1nc(-c2ccc([N+](=O)[O-])cc2)cs1 (stereo not given)	19.7%	-0.7	6.3%	12.6µM*	8.4%
CCc1cc2c(=O)c(-c3nc4ccccc4n3C)c(C)oc2c(CN(CC)CC)c1O	2.4%	0.0	-2.2%	-1.2%	-6.5%
